# In ChEMBL document CHEMBL4513216, “Probing the Open Global Health Chemical Diversity Library for Multistage-Active Starting Points for Next-Generation Antimalarials” (ACS Infect Dis, 2020):
# Out of some 69,000 compounds screened, about 8,600 (12%) showed an effect of 50% or more. Only a selection was taken, and strong results are over-represented in it overall.
# Test system: Plasmodium berghei
# Assay: Screen against P. berghei liver stage (PbLuc), transformed with Luciferase, at 10uM
# Assay type: functional, HepG2
# Details: tested at 10 uM
row,SMILES,INHIBITION [%]
1,Cn1nnc2c1CCN(Cc1ccncc1)C2COCc1ccccc1 (configuration not stated),17.2
2,CC(C)(Oc1ccc(C(N)=O)cc1)C(=O)N(CCC#N)CC1CCCO1 (configuration not stated),28.3
3,Cc1nc(C)c(C(=O)N2CCCC2(C)C(=O)NC2CCCC2)o1 (configuration not stated),46.2
4,Fc1cnc(N2CCO[C@H]3[C@H](OCCN4CCCC4)CC[C@@H]32)nc1,4.68
5,COc1cc(CNC(C)c2ccc(F)c(F)c2)cc2c1OCCO2 (configuration not stated),66.7
6,CCN(CC)C(=O)CN1CCc2nc(C3CCNCC3)nc(NC)c2C1,23.9
7,c1ccc2oc(N3CCCC3Cn3cncn3)nc2c1 (configuration not stated),-41.1
8,CC(CCc1ccccc1)NC(=O)CNCCCN(C)C (configuration not stated),52.5
9,O=C(c1ccoc1)N1CC[C@@H]2[C@H]1CCC(=O)N2c1ccccc1,43.2
10,CCOc1ccc(Cl)c(C(=O)N2CCCC(c3ccn[nH]3)C2)n1 (configuration not stated),-10.1
11,Cc1nc(CCC(=O)NC2CCC2)cc(C2CCNCC2)n1,33.5
12,Cc1nccnc1C1CCN(C(=O)C(C)C)CC1,29.35
13,Cc1ccccc1C(=O)NC1CCN(c2cnn(C)c2)C1=O (configuration not stated),11.7
14,COCCN1CCCC(C)(c2cc(O)[nH]n2)C1 (configuration not stated),-3.02
15,Cc1noc(C)c1CN1CCC2(CC1)CN(c1ccccn1)CCO2,-40.4
16,CC(=O)c1ccc(OCC(C)O)cc1O (configuration not stated),47.1
17,CS(=O)(=O)c1ccc(NCc2ccccc2)cn1,27.3
18,CC(C)c1nnc(CN2CCCc3ccc(S(N)(=O)=O)cc32)o1,-7.93
19,Cn1cccc1C(=O)NCc1cn2c(n1)CN(Cc1cccnc1)CC2,15.8
20,CCc1nc(C)c(CN2CCN(c3ncnc4scc(C)c34)CC2)[nH]1,30.5
21,CC(C)c1nc(S(=O)(=O)N(C)c2ccc(F)cc2)c[nH]1,54.8
22,Cc1cc(N(C)C)nc(C2CCNC2)n1 (configuration not stated),35
23,Cc1sc(CN)nc1-c1ccccc1,6.54
24,CC1CN(CCC(=O)NCCc2cccnc2)Cc2ccccc2O1 (configuration not stated),26.1
25,CCS(=O)(=O)N1CCCC2(CCCN2Cc2cccc(F)c2)C1 (configuration not stated),-22.1
26,O=C(NC[C@H]1C[C@@H]2CN(C(=O)c3ccco3)C[C@@H]2O1)c1ccsc1,18.6

row,SMILES,INHIBITION [%]
1,COC(=O)c1cccc(S(=O)(=O)NC(=O)COC2CCCCC2)c1,38.8
2,O=C(COc1cccc2c1CCC2=O)NCC(F)(F)F,20
3,N#Cc1ccc(OCC(O)CN2CCN(c3nccs3)CC2)cc1 (configuration not stated),87.6
4,NC(=O)Cc1csc(NC(=O)C2CSCCC(=O)N2)n1 (configuration not stated),32.1
5,CN1CCN(S(=O)(=O)c2ccc(Sc3nccn3C)nc2)CC1,46.1
6,CCCN(Cc1nc(-c2ccc(F)c(OC)c2)oc1C)CC1CCCO1 (configuration not stated),-12.1
7,CCc1ccccc1C(=O)N1CCCC1CC(=O)c1cnn(C)c1 (configuration not stated),30.6
8,Cc1ccc(-c2ccc(CC3NCCN(C)C3=O)cc2)cc1 (configuration not stated),29.2
9,COc1cc(CNc2nncs2)cc(OC)c1OC,80.8
10,CCNC(c1cccnc1)c1ccc(F)cc1F (configuration not stated),30.6
11,CN1CCC2(COCc3cnc(N4CCOCC4)nc32)C1 (configuration not stated),51.3
12,O=C(Nc1ccccc1)[C@H]1C[C@H]2CN(C(=O)Nc3ccccc3)C[C@@H]1O2,7.31
13,Cc1c(C)n2c(SCC(=O)N3CCC(C)CC3)nnc2[nH]c1=O,-5.1
14,Cc1cccc(=O)n1CCCNc1nc(N(C)C)nc2c1CCNCC2,7.93
15,CC(C)n1cc(C(=O)NCCCc2csc(N)n2)cn1,69.1
16,Cc1cccc(CN2CCC3(CCN(c4cccnc4)C3=O)C2)n1 (configuration not stated),58.8
17,CCOc1ccc(Br)cc1C1CCCCN1 (configuration not stated),18.4
18,O=C(NCCC1COc2ccccc2O1)c1ccc(-c2cn[nH]c2)nc1 (configuration not stated),48.9
19,CCc1nc(CN(C(C)=O)C2CCN(CCc3ccncc3)C2)no1 (configuration not stated),66.7
20,O=C(c1cnccn1)N1CC[C@H]2[C@H]1CCN2S(=O)(=O)C1CC1,71
21,CCSCCC(C)N(C)C(=O)c1ccc2nncn2c1 (configuration not stated),34.7
22,O=C(Oc1ccccc1)N1CCC(CNS(=O)(=O)c2cccnc2)CC1,18.2
23,Cc1cnn(CC2CCCN2Cc2noc(CC(C)C)n2)c1 (configuration not stated),17.4
24,Cc1nc(C)n(CC2CCCN(Cc3cccc4c3OCCO4)C2)n1 (configuration not stated),38.8
25,CCC(=O)NCC(c1ccc(SC)cc1)N1CCc2sccc2C1 (configuration not stated),28.3
26,Cc1cc(C)c(CNC(=O)Cc2ccc3c(c2)CCCC3)c(=O)[nH]1,40
